Data taken from PubChem BioAssay (NCATS).
Records with an inconclusive call do not appear. A call without a number means that no potency is given here. Calls of active or inactive are those of the source. The call rests on the fitted dose curve; in most records, active means well fitted inhibition curve with a large enough effect; inconclusive means small, poorly fitted or top-dose-only effect; inactive means flat fitted curve, though single readings scatter. Where a SMILES comes first, the peptide text is derived from it.

These molecules were tested against Calcium and integrin-binding protein 1 (Homo sapiens) (UniProt Q99828) (assay: Primary qHTS for Identification of Calcium Integrin Binding Protein 1 (CIB1) Competitor (AID 1508620;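 further: GST tagged CIB1 binding a fluorescein labelled alphaIIb integrin peptide tracer; top concentration of the series differs between compounds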)). Conditions: CIB1-GST / FITC-alphaIIb peptide fluorescence polarization; series mostly up to 57.7 µM.
How it was run: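 CIB1-GST (1 uM final) and compound incubated 15 min at room temperature before adding FITC-alphaIIb peptide tracer (100 nM final). Competition for binding read by fluorescence polarization (ex 480, em 540) after another 15 min at room temperature.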

Sequence of Calcium and integrin-binding protein 1 (Homo sapiens) (Q99828 whole entry, looked up): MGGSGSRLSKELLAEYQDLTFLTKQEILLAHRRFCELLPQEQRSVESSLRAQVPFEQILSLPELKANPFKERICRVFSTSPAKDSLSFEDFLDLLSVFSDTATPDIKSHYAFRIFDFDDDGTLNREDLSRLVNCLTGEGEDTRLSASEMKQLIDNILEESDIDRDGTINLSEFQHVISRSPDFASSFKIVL

Compound	Potency	activity change, negative = inhibition
COc1cc(C2Oc3c(OC)cc(CCCO[C@@H]4O[C@H](CO)[C@@H](O)[C@H](O)[C@H]4O)cc3C2CO)ccc1O (stereo not given in full)	inactive	–
COc1cc(/C=C/C(=O)OC2CC(OC(C)=O)C(OC(C)=O)C3C2CCC2C(=O)OC(c4ccoc4)CC23C)ccc1O[C@@H]1O[C@H](CO)[C@@H](O)[C@H](O)[C@H]1O (stereo not given in full)	inactive	–
CC1NC(=O)CNC(=O)C(C(C)C)NC(=O)C2CCCN2C(=O)C(C(C)C)NC(=O)C(Cc2c[nH]c3ccccc23)NC1=O (stereo not given) (cyclo(GAWVPV); configuration not given here)	inactive	–
CC(c1c[nH]c2ccccc12)C(O)C(=O)O (stereo not given)	inactive	–
C=C1CCC2C(C)(C(=O)O)CC(O)CC2(C)C1CC/C(C)=C/C(=O)O (stereo not given)	inactive	–
COc1ccc(C)c2sc(NC(=O)c3ccncc3)nc12	inactive	–
COc1cc2c(cc1O)C1(Cc3ccc4c(c3C1=O)OCO4)N(C)CC2 (stereo not given)	inactive	–
CC1(C(=O)O)CCCC2(C)C1CCC13CC(CCC21)C1(CO)OC31 (stereo not given)	inactive	–
COc1ccccc1[C@@H]1C2=C(CC(C)(C)CC2=O)Nc2n[nH]c(C(F)(F)F)c21	inactive	–
CC(C)CC(=O)n1cc(C(N)=O)c(=O)cc1C(O)c1ccccc1 (stereo not given)	inactive	–
CC(=O)OC[C@@]12[C@H](O)C[C@]3(C)C(=CCC4[C@@]5(C)CC[C@H](O[C@@H]6O[C@H](C(=O)O)[C@@H](O[C@@H]7O[C@H](CO)[C@@H](O)[C@H](O)[C@H]7O)[C@H](O)[C@H]6O[C@@H]6O[C@H](CO)[C@@H](O)[C@H](O)[C@H]6O)[C@](C)(CO)C5CC[C@]43C)[C@@H]1CC(C)(C)[C@@H](OC(C)=O)[C@@H]2O (stereo not given in full)	inactive	–
CC1=C(C)C(=O)OC(C(C)(O)C2CCC3C4CC=C5CC(OC6OC(COC7OC(CO)C(O)C(O)C7O)C(O)C(O)C6O)CC(O)C5(C)C4CCC32C)C1 (stereo not given)	inactive	–
CCOc1nc2cccc(C(=O)O)c2n1Cc1ccc(-c2ccccc2-c2noc(=O)[nH]2)cc1	inactive	–
CC(C)=CCCC1(C)Oc2cc3c(c4c2C2C(O4)C(C)(O)CCC21)CN(C(CCC(=O)O)C(=O)O)C3=O (stereo not given)	inactive	–
C[C@@H]1CCN(C(=O)CC#N)C[C@@H]1N(C)c1ncnc2[nH]ccc12	inactive	–
COc1cc(C2Oc3c(O)cc(CCCO)cc3C2CO)ccc1O[C@H]1O[C@H](C)[C@@H](O)[C@H](O)[C@@H]1O (stereo not given in full)	inactive	–
CC1=CC(=O)OC(C)(CC(C)(O)C(=O)O)C1 (stereo not given)	inactive	–
CCC(CCO[C@@H]1O[C@H](CO[C@H]2OC[C@](O)(CO)[C@H]2O)[C@@H](O)[C@H](O)[C@H]1O)C(C)(C)O (stereo not given in full)	inactive	–
C[C@@H]1O[C@@H](O[C@@H]2[C@@H](O)[C@@H](O)[C@H](O[C@@H]3[C@@H](O)[C@@H](O[C@]4(CO)O[C@H](CO)[C@@H](O)[C@@H]4OC(=O)/C=C/c4ccc(O)cc4)O[C@H](CO)[C@H]3OC(=O)/C=C/c3ccc(O)cc3)O[C@H]2C)[C@H](O)[C@H](O)[C@H]1O	inactive	–
COc1ccc([C@@H]2N[C@H](C(=O)O)Cc3c2[nH]c2ccccc32)cc1CN1CCN(c2ccccc2F)CC1	inactive	–

Compound	Potency	activity change, negative = inhibition
CC(C)(O)c1ccc2c(c1)C(=O)CC1[C@](C)(CO)CCC[C@]21C (stereo not given in full)	inactive	–
CC1CC(O)C2(C)C(C(=O)O)=CCCC2C1(C)CCc1ccoc1 (stereo not given)	inactive	–
NC(Cc1c[nH]c2ccccc12)C(=O)NC(CCC(=O)O)C(=O)O (stereo not given)	inactive	–
CC1(C)CCC(C)(C)c2cc3c(cc21)Sc1ccccc1N=C3c1ccc(C(=O)O)cc1	inactive	–
CC1=CC(=O)C[C@H]2[C@@H]1CC[C@@H](C)[C@]21CO[C@H](c2ccoc2)C1=O	inactive	–
COc1cc(C[C@H]2COC(=O)[C@@H]2Cc2ccc(O)c(OC)c2)ccc1O	inactive	–
OCc1ccccc1O[C@@H]1O[C@H](CO)[C@@H](O)[C@H](O)[C@H]1O	inactive	–
CC(C)CC1(C(=O)OCc2ccc(O[C@@H]3O[C@H](CO)[C@@H](O)[C@H](O)[C@H]3O)cc2)CC(=O)OC(C(=O)O)CC(=O)OCC2OC(O1)C(OC(=O)/C=C/c1ccc(O)cc1)C(O)C2O (stereo not given in full)	inactive	–
C[C@@H]1O[C@@H](O[C@H]2[C@H](OC(=O)[C@]34CCC(C)(C)C[C@H]3C3=CCC5[C@@]6(C)C[C@H](O)[C@H](O[C@@H]7O[C@H](CO)[C@@H](O[C@@H]8O[C@H](CO)[C@@H](O)[C@H](O)[C@H]8O)[C@H](O)[C@H]7O)[C@@](C)(CO)C6[C@H](O)C[C@@]5(C)[C@]3(C)C[C@H]4O)OC[C@H](O)[C@@H]2O)[C@H](O)[C@H](O)[C@H]1O[C@@H]1OC[C@@H](O)[C@H](O[C@@H]2OC[C@](O)(CO)[C@H]2O)[C@H]1O (stereo not given in full)	–	4.23% [at 12.4 µM] (inactive)
CCC[C@@H]1C[C@@H](C(=O)N[C@@H]([C@H]2O[C@H](SC)[C@H](OP(=O)(O)O)[C@@H](O)[C@H]2O)[C@H](C)Cl)N(C)C1	inactive	–
COC1=CC(=O)O[C@@H](CCc2ccccc2)[C@@H]1O	inactive	–
O=C(O)c1cc(O[C@@H]2O[C@H](CO[C@@H]3OC[C@@H](O)[C@H](O)[C@H]3O)[C@@H](O)[C@H](O)[C@H]2O)c2ccccc2c1O	inactive	–
C=CC(C)(CC/C=C(\C)CC/C=C(\C)CC(O)/C=C(\C)C(=O)O)O[C@@H]1O[C@H](CO)[C@@H](O)[C@H](O)[C@H]1O[C@@H]1O[C@H](CO)[C@@H](O)[C@H](O)[C@H]1O (stereo not given in full)	inactive	–
CC(C)NC[C@H](O)COc1ccc(CCOCC2CC2)cc1	inactive	–
COc1cc(C2c3cc(O)c(OC)cc3CC(CO)C2CO)ccc1O (stereo not given)	inactive	–
CC[C@H]1OC(=O)[C@H](C)[C@@H](O[C@H]2C[C@@](C)(OC)[C@@H](O)[C@H](C)O2)[C@H](C)[C@@H](O[C@@H]2O[C@H](C)C[C@H](N(C)C)[C@H]2O)[C@@](C)(O)C[C@@H](C)[C@@H]2N[C@@H](COCCOC)OC([C@H]2C)[C@]1(C)O	inactive	–
C=C[C@H]1[C@H](O[C@@H]2O[C@H](CO[C@@H]3OC[C@](O)(CO)[C@H]3O)[C@@H](O)[C@H](O)[C@H]2O)OC=C2C(=O)OCC[C@H]21	inactive	–
CC1=C2[C@@H]([C@H](C)CC[C@H]2/C=C(\C)C(=O)O)[C@H](O)C1	inactive	–
O=c1ccn(C2OC(CO)C(O)C2O)c(=O)[nH]1 (stereo not given)	inactive	–
CC(C)C1=CC2=CCC3[C@](C)(CCC[C@@]3(C)C(=O)O)C2CC1=O (stereo not given in full)	inactive	–
